Sampled rows, rich in hits. Any-hit rate of the full collection: about 5.1%.
GRIN3A LBD mod – modulates the human NR3A ligand-binding domain; NR3A LBD differential scanning fluorimetry, Tm shift; 0% = protein alone, 100% = glycine-bound protein; Tm shift relative to glycine control, % at 25 µM; actives 2.5% (n = 340,000); AID 1259313;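 active means melting temperature shift of at least 10% of the positive control shift, at one fixed dose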
MPTP inh – blocks calcium-induced mitochondrial swelling; inhibition, % at 10 µM; actives 1.4% (n = 360,000); isolated mouse mitochondria, Ca2+ swelling absorbance, 30 min;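 active means inhibition of 50% or more, scaled per plate between neutral and stimulator controls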
CRFBP-R2 agonist – agonists of human CRF-binding protein/CRF-R2 receptor complex. HEK293 CRF-R2/CRF-BP, calcium dye fluorescence (FLIPR); percent of saturating CRF peptide response. activation, % at 13.2 µM. actives 0.46% (n = 350,000). AID 588473;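 active means activation of at least 50%, plus an integration ratio under a set limit after plate pattern correction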
TMEM16A inh – inhibitors of mouse TMEM16A calcium-activated chloride channel; Q8BHY3; HEK293 TMEM16A/YFP iodide influx fluorescence, ionomycin; normalized B-score (activity score, 25-100; higher = stronger inhibition) at 10 µM; actives 1.2% (n = 310,000);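 active means ratio plate-corrected score three or more library SD toward inhibition, starting fluorescence score within five deviations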;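 further: score derived from kinetic fluorescence span divided by baseline fluorescence per well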
Target sequence (Q8BHY3 whole entry, looked up): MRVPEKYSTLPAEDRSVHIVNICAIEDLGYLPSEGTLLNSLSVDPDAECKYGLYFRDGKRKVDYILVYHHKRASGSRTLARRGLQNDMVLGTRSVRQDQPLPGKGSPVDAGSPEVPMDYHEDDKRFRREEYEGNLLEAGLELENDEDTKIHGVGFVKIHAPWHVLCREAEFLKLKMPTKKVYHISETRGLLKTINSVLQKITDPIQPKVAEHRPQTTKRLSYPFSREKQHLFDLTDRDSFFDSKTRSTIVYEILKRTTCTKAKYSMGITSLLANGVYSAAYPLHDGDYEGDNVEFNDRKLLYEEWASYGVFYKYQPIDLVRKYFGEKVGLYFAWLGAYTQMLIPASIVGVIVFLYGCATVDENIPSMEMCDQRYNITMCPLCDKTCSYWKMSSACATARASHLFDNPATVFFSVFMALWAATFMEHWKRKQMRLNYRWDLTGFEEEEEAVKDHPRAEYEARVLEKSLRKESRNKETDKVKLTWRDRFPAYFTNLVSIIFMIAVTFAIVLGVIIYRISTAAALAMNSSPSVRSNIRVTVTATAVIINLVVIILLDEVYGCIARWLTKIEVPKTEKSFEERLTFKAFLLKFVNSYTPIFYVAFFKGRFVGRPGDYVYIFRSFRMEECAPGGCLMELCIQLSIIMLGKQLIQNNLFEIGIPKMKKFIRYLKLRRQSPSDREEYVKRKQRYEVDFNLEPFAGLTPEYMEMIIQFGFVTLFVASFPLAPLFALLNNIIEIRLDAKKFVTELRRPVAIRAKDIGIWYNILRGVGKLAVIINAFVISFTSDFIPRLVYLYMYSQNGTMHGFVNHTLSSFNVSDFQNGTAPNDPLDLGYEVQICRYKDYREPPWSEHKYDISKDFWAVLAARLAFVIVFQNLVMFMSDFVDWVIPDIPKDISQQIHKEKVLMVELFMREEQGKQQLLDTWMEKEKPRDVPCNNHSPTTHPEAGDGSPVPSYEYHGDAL
CRFBP-R2 block – CRF-BP/CRF-R2 complex antagonism | inhibition, % at 11.8 µM | HEK293 CRF-R2/CRF-BP, CRF-induced calcium fluorescence | AID 588475 | actives 0.59% (n = 350,000);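 active means inhibition of the ligand-induced calcium signal above about 50% at the single tested concentration, limit read from the data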
ANO1 activ – mouse TMEM16A channel activation, primary screen; HEK293 TMEM16A/YFP-H148Q/I152L, iodide quench fluorescence; hits give low values; B-score at 10 µM; actives 0.3% (n = 340,000);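 active means fluorescence-ratio B-score plate-corrected deviation score at least 3 library SD below zero, with starting fluorescence score within 5 deviations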;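 further: channel opened by trigger with iodide after compound preincubation; score built on the fluorescence ratio of max minus min over baseline; more negative score means more quench and so TMEM16A activation or potentiation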
TMEM16A reconf – TMEM16A (mouse) chloride channel inhibition, re-confirmation. HEK293 TMEM16A/YFP-H148Q, iodide quench fluorescence; ionomycin added to raise cell calcium. inhibition, % at 10 µM. shares compounds with TMEM16A inh. actives 39% (n = 2,300);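 active means mean duplicate percent inhibition, scaled so buffer wells are 0 and the reference blocker 100, over three buffer SD above buffer mean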
TMEM16A Ca cntr – counter-screen for TMEM16A inhibitors: effect on calcium mobilization. calcium response (% of ionomycin), % at 10 µM. shares compounds with TMEM16A inh. actives 2% (n = 2,300). AID 652231. TMEM16A/YFP HEK293, Fluo4 calcium mobilization;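 active means duplicate-averaged calcium signal over 20% of the ionomycin maximum, relative to buffer baseline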;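 further: each well's signal is peak minus trough fluorescence divided by its pre-addition baseline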
Parental YFP cnt – counter-screen for TMEM16A inhibitors: effect in parental YFP-HEK293 cells; shares compounds with TMEM16A inh; iodide YFP quench, ionomycin; YFP ratio F(max-min)/F0 at 10 µM; 2,300 tested, under 10 active; AID 652233;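 active means yellow fluorescent protein signal ratio exceeding the buffer control mean by over 5 SD of those controls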;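 further: ratio is mean of duplicate wells from kinetic YFP trace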
ClC-1 rat inh – selectivity of TMEM16A inhibitors: inhibition of rat ClC-1 chloride channel; CHO ClC-1-YFP, iodide influx fluorescence quench; iodide control reads 0, buffer control 100; shares compounds with TMEM16A inh; ratio percent, % at 10 µM; 2,300 tested, under 10 active;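 active means duplicate-mean ratio percent above the mean of iodide-only control wells, which defines zero, plus 5 of their SD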;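 further: higher percent means stronger block of ClC-1 iodide influx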
A number is an active result; . = inactive; / = not tested or not shown.

SMILES | GRIN3A LBD mod | MPTP inh | CRFBP-R2 agonist | TMEM16A inh | CRFBP-R2 block | ANO1 activ | TMEM16A reconf | TMEM16A Ca cntr | Parental YFP cnt | ClC-1 rat inh
CCn1c(N2CCN(S(=O)(=O)c3ccc(Cl)cc3)CC2)nc2ccccc21 | . | . | . | 25 | . | . | . | . | . | .
CCOC(=O)N1CCc2c(sc(NC(C)=O)c2C(N)=O)C1 | . | . | . | . | . | . | . | . | . | .
CCCc1cc(C(=O)Nc2cccc(Cl)c2C)no1 | . | . | . | 25 | . | . | . | . | . | .
COc1cc(C(=O)Oc2cccc(Nc3ncnc4ccccc34)c2)cc(OC)c1OC | . | . | . | 100 | . | . | 22% | . | . | .
Cc1ccccc1C(=O)N1CCN(c2ccc(NC(=O)c3ccco3)cc2Cl)CC1 | . | . | . | 100 | . | . | . | . | . | .
COc1cccc(NC(=O)c2ccc(S(=O)(=O)NCc3cccnc3)cc2)c1 | . | . | . | 100 | . | . | . | . | . | .
CC(C)Oc1cc(F)ccc1-c1cc(C(=O)NCc2ccccc2)[nH]n1 | / | . | / | / | / | / | / | / | / | /
COC(=O)c1ccc(O)c(Sc2cc(C(=O)OC)ccc2O)c1 | . | . | . | 100 | . | . | 19.0% | . | . | .
CCOC(=O)c1cc(C)n(Cc2cccc(OC)c2OC)c1C | . | . | . | 25 | . | . | 29.0% | . | . | .
CCN(Cc1cc2ccccc2[nH]c1=O)C(=O)C1CCCCC1 | . | . | . | . | . | . | / | / | / | /
N#CCSc1nnc(COc2ccccc2)n1-c1ccccc1 | . | . | . | 25 | . | . | . | . | . | .
COc1ccccc1OCCSc1nc2ccccc2n1CC(N)=O | . | . | . | . | . | . | / | / | / | /
COc1ccc(-c2noc(CCC(=O)NC3CCCCCC3)n2)cc1OC | / | . | . | / | . | / | / | / | / | /
C/C(=N\NC(=O)C1(C)CC1(Br)Br)c1cccc(NC(=O)c2ccc(C)o2)c1 (configuration not stated) | 11.1 | . | . | 25 | . | . | . | . | . | .
Cn1c2c(sc1=O)CCC2 | . | . | . | / | . | . | / | / | / | /
COc1cccc(CN2CCNC(=O)C2CC(=O)N(C)CC2CCOCC2)c1 (configuration not stated) | . | . | . | . | . | . | / | / | / | /
CCC(=O)NC(=S)NNC(=O)c1ccc(OC)cc1 | . | . | . | . | . | . | / | / | / | /
O=C(Nc1ccccc1)c1ccc(NCc2ccco2)c(S(=O)(=O)N2CCOCC2)c1 | . | . | . | . | . | . | / | / | / | /
Cc1ccc(O)c(Sc2cc(C)ccc2O)c1 | . | . | . | 25 | . | . | 38.0% | . | . | .
O=C(O)Cn1cc(C(=S)N2CCOCC2)c2ccccc21 | . | . | . | 25 | . | . | . | . | . | .
O=C1NC[C@@H](CCCCN2C[C@H](Cc3ccccc3)N(CC3CCCCC3)C(=O)C2=O)N(Cc2ccccc2)C1=O | / | . | / | / | / | / | / | / | / | /
CC(C)(C)c1ccc(Oc2ccc(NC(=O)c3ccco3)cn2)cc1 | . | . | . | 100 | . | . | 20% | . | . | .
Cc1nc2ccc(N=NC3=C(O)CC(C)(C)CC3=O)cc2s1 | . | . | . | . | . | . | / | / | / | /
